assay: JC-1 mitochondrial signal, unstimulated HepG2 cells – cell-based, JC-1 fluorescence, 24 h, 100 nL compound, profiling panel (AID 1167); conditions: HepG2 mitochondrial potential, higher = more signal; note: test concentration not given here

Row | Compound | z-score
1 | CO[C@H]1COC(=O)CCC[C@H](C)[C@H](OC)COC(=O)CC=C[C@@H]1C | -0.101
2 | CCO[C@H](c1cc(OC)cc([N+](=O)[O-])c1OC)[C@H](C)[C@@H](OC)[C@H](C)C=CCC(=O)OC | -0.524
3 | O=C1[C@H]2[C@H]3[C@H](O)[C@H](O)CC(=NOC[C@@H](O)COCc4ccco4)[C@@H]3CC[C@H]2C(=O)N1Cc1ccccc1 | -0.083
4 | COC(=O)CC=C[C@@H](C)[C@@H](C=NOC[C@@H](O)COCc1ccco1)OC | -0.327
5 | C[C@@H](c1ccccc1)N1C(=O)[C@H]2[C@H]3[C@H](O)[C@H](O)CC(=NNC(=O)OCc4ccccc4)[C@@H]3CC[C@H]2C1=O | -0.604
6 | CCOC(=O)[C@H](Cc1ccccc1)NC(=O)CCC1CC(OC(=O)NCc2ccc3c(c2)OCO3)CC2(CCCC(COC(=O)NCCOC)O2)O1 (stereo partly specified) | 0.724
7 | CCOC(=O)CCN1C(=O)[C@H]2[C@H]3[C@H](O)[C@H](O)CC(=NNC(=O)OCc4ccccc4)[C@H]3CC[C@H]2C1=O | -0.952
8 | COc1ccc(O[C@H]2C=C[C@@H](c3ccccc3)O[C@@H]2COC(=O)CCC(C)=NOC[C@@H](O)COCc2ccco2)cc1 | -0.918
9 | CCCCOC(OCCCC)C(O)CSc1ccc2ccccc2c1 (stereo unspecified) | -0.36
10 | CC(C)CON=C1C[C@@H](O)[C@@H](O)[C@@H]2[C@@H]3C(=O)N(Cc4ccc5c(c4)OCO5)C(=O)[C@@H]3CC[C@@H]12 | 0.367
11 | COC(=O)[C@H](C)NC(=O)CCC1CC(OC(=O)NCCc2ccc(F)cc2)CC2(CCCC(COC(=O)NCCc3ccccc3OC)O2)O1 (stereo partly specified) | 0.15
12 | CCN1C(=O)[C@H]2[C@@H]3C(=CC[C@H]2C1=O)C(=O)[C@H]1O[C@H]1[C@H]3O | -2.06
13 | C[C@H]1CC[C@@H](C(=O)O)N[C@@H]1c1cccc(N2CCCC2=O)c1 | 1.66
14 | CCOC(=O)CCN1C(=O)[C@H]2[C@H]3[C@H](O)[C@H](O)CC(=NO[C@@H]4O[C@H](CO)[C@@H](O)[C@H](O)[C@H]4O)[C@H]3CC[C@H]2C1=O | -1.13
15 | O=C1C2=CC[C@H]3C(=O)N(Cc4ccccc4)C(=O)[C@H]3[C@H]2[C@H](O)[C@@H]2O[C@H]12 | -2.12
16 | CC(CCC(=O)OC[C@H]1O[C@H](C#Cc2ccccc2)C=C[C@@H]1Oc1ccc(C)cc1)=NO[C@@H](C)c1cc(-c2c(C)cc(C)cc2C)no1 | 1.78
17 | CO[C@@H]1[C@H](O)CO[C@H]1C=Cc1ccccc1 | 0.161
18 | COc1ccc(O[C@H]2C=C[C@@H](c3ccccc3)O[C@@H]2COC(=O)NCc2cccc3ccccc23)cc1 | 0.194

Row | Compound | z-score
19 | CCOC(=O)CCN1C(=O)[C@H]2[C@@H]3C(=CC[C@H]2C1=O)C(=O)[C@H]1O[C@H]1[C@H]3O | -1.23
20 | COC(=O)[C@H](Cc1ccccc1)NC(=O)[C@@H](C)CO | 0.892
21 | CC(CCC(=O)OC[C@H]1O[C@H](C#Cc2ccccc2)C=C[C@@H]1Oc1ccc(C)cc1)=NO[C@H](C)c1cn([C@@H]2COC[C@H]2O)nn1 | -0.662
22 | COC(=O)[C@H](C)NC(=O)CC=C[C@@H](C)[C@@H]1C=C[C@H](O)[C@@H](CO)O1 | -0.627
23 | COc1ccc(O[C@H]2C=C[C@@H](c3ccccc3)O[C@@H]2CON=C(C)CCN2CCCc3nc(C)c(C)cc32)cc1 | 2.98
24 | COC(=O)[C@H](CCSC)NC(=O)CC=C[C@@H](C)CO | 0.705
25 | CC(CCN1CCc2nc(-c3ccccc3)c(-c3ccccc3)cc2C1)=NO[C@@H](C)c1cc(-c2c(C)cc(C)cc2C)no1 | 2.47
26 | CCOC(=O)[C@H](CC(C)C)NC(=O)CCC1CC(OC(=O)NCc2ccc3c(c2)OCO3)CC2(CCCC(COC(=O)NCCc3ccc(Cl)cc3)O2)O1 (stereo partly specified) | -0.253
27 | CN1CCc2nc(-c3ccccc3)c(-c3ccccc3)cc2C1 | 0.25
28 | CC(C)CON=C1C[C@@H](O)[C@@H](O)[C@@H]2[C@@H]3C(=O)N([C@@H](C)c4ccccc4)C(=O)[C@@H]3CC[C@@H]12 | -0.889
29 | CC(CCC(=O)OC[C@H]1O[C@H](C#Cc2ccccc2)C=C[C@@H]1Oc1ccc(C)cc1)=NOC[C@@H](C)[C@H](OCc1ccccc1)C(C)C | -0.043
30 | CC1(C)O[C@H]2OC([C@H](O)CON3C(=O)c4ccccc4C3=O)[C@H](O)[C@H]2O1 (stereo partly specified) | -0.249
31 | C#CCCCON=C1C[C@@H](O)[C@@H](O)[C@@H]2[C@@H]3C(=O)N(CC)C(=O)[C@@H]3CC[C@H]12 | -0.58
32 | CCCC[C@H]1CN2[C@@H](CC[C@@H](C)[C@@H]2c2ccc(Br)cc2)C(=O)O1 | 0.13
33 | C[C@@H]1CC[C@H]2C(=O)O[C@@H](CN=[N+]=[N-])CN2[C@H]1c1ccc(Br)cc1 | -2.08
34 | CCOC(=O)[C@H](CC(C)C)NC(=O)CCC1CC(OC(=O)NCc2ccc3c(c2)OCO3)CC2(CCCC(COC(=O)NCCc3ccccc3OC)O2)O1 (stereo partly specified) | -0.828
35 | CCCNC(=O)OC[C@H]1O[C@H](CCON=C2C[C@@H](O)[C@@H](O)[C@@H]3[C@@H]4C(=O)N(CC)C(=O)[C@@H]4CC[C@@H]23)C=C[C@@H]1Oc1ccc(OC)cc1 | -1.18
36 | COCOc1ccc(Br)cc1C(=O)C=Cc1ccc2c(c1)OCO2 | 1.28

Source: PubChem BioAssay
